From PubChem BioAssay come the findings set out here.

Activity calls are given as the source filed them.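 How the source made its calls: active means viability at or under a set limit in both replicates, limit being median viability minus 3 SD (cut at about 48% in these data, passing the limit was not always enough); inconclusive means at or under the limit in just one replicate; inactive means at or above the limit in both replicates.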

The nature of this test: H69AR cell proliferation blockers – human, duplicate replicates, primary screen (AID 580).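 Further: 100% = mean luminescence of untreated wells and 0% = no signal.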 Particulars: H69AR lung tumor cells viability, ATP luminescence, 72 h; at 10 µM; hits give low values.
What is called viability is a read-out of living cells in per cent, often relative to untreated cells. `COc1ccc(C2=CC(=O)OC3(CCCCC3)O2)cc1`: the viability was 56.5% (inactive).

On to `CCCCNC(=O)c1nnn(-c2ccccc2)c1N`, for which the viability is 92.2% (inactive).

Turning to `Cc1ccc(Nc2nc(Oc3ccc(=O)[nH]n3)nc(N(C)C)n2)cc1`, the viability is 94% (inactive).

`CN(C(=O)C1CCOC1)c1nnc(-c2cccnc2)s1` (stereo not given): the viability was 88.5% (inactive).

On to `NS(=O)(=O)c1cc2c(cc1Cl)NC=NS2(=O)=O`, for which the viability is 100% (inactive).

`COc1cccc(NC(=O)COC(=O)c2cccnc2)c1`: the viability is 91.1% (inactive).

On to `CCN=C1SC(CC(=O)Nc2ccccc2OCC)C(=O)N1CC` (stereo not given), for which the viability is 94.5% (inactive).

With `O=S(=O)(NC1CCCCC1NS(=O)(=O)c1ccc(F)cc1)c1ccc(F)cc1` (stereo not given), the viability was 94.1% (inactive).

With `CCn1cnc2sc(C(=O)Nc3ccc4c(c3)OCO4)c(C)c2c1=O`, the viability is 94% (inactive).

With `O=C1C2CCCN2C(c2ccccc2)N1c1ccc(Cl)cc1` (stereo not given), the viability was 104% (inactive).

With `CNc1nnc(-c2cccc(N(C)C)c2)s1`, the viability is 92% (inactive).

`COC(=O)Cc1c(C)nc2nc[nH]n2c1=O`: the viability is 105% (inactive).

As for `CCC(c1nnc(SCC(=O)Nc2ccc(C(=O)Nc3ccccc3OC)cc2)o1)N(C)C` (stereo not given), the viability was 107% (inactive).

With `CC1Oc2ccccc2N(Cc2ccccc2Cl)C1=O` (stereo not given), the viability is 89.1% (inactive).

As to `CCn1cc(C(=O)O)c(=O)c2ccc(C)nc21`, the viability is 101% (inactive).

In the case of `COc1ccccc1NC(=O)Cc1noc(CSc2cc(C)c3ccccc3n2)n1`, the viability was 92.5% (inactive).

Take `CC(COc1ccccc1)N(CCCl)Cc1ccccc1` (stereo not given): the viability was 56.1% (inactive).

For `O=C(c1cnc2sccn2c1=O)N1CCc2ccccc2C1`, the viability was 104% (inactive).

As to `COc1ccccc1N1CCN(c2cc(N3CCCC3)nc(C)n2)CC1`, the viability was 87.8% (inactive).

As to `COC(=O)CCn1nnc(-c2ccc(C)cc2)n1`, the viability was 94.1% (inactive).

For `Cc1cccc(-n2c(SCc3cc(=O)n4ccsc4n3)nc3ccccc32)c1`, the viability is 78.5% (inactive).

Consider `COc1ccc(CCN2C(=O)CC(N3CCOCC3)C2=O)cc1` (stereo not given), for which the viability is 96.2% (inactive).

Consider `CCCCCCC(c1c(C)n(C)n(-c2ccccc2)c1=O)c1c(C)n(C)n(-c2ccccc2)c1=O`, for which the viability was 80.8% (inactive).

As to `CCCCSc1nnc([C@H](C)NC(=O)OC(C)(C)C)o1`, the viability was 90.3% (inactive).

Consider `Cc1c(N=C2SCC(=O)N2c2c(C)n(C)n(-c3ccccc3)c2=O)c(=O)n(-c2ccccc2)n1C`, for which the viability was 94.2% (inactive).

On to `Cc1nc2ccc(C(=O)O)cc2c2c1CC(C)S2` (stereo not given), for which the viability is 90.8% (inactive).

`CC1(C)CC(=O)C(CC(=O)NC(=O)NCc2ccccc2)=C(O)C1`: the viability was 105% (inactive).

`O=C(Nc1ccccc1Cl)c1c(F)c(F)c(F)c(F)c1F`: the viability is 90.2% (inactive).

In the case of `COC(=O)c1ccc(CSc2nnnn2Cc2ccccc2)cc1`, the viability is 86% (inactive).

For `Cc1ccc(F)cc1NC(=O)C1CCCN(c2ncccn2)C1` (stereo not given), the viability is 88.7% (inactive).

Consider `O=C(NCc1ccccc1)C1CCCN(S(=O)(=O)c2cccnc2)C1` (stereo not given), for which the viability is 99% (inactive).

Regarding `COc1cc(NS(=O)(=O)c2ccc(N)cc2)nc(OC)n1`, the viability was 100% (inactive).

With `Cc1cc(=O)[nH]c(SCc2nc3ncccn3c2Br)n1`, the viability is 88.9% (inactive).

For the compound `CC(=O)OCC1=C(C(=O)O)N2C(=O)[C@@H](NC(=O)Cc3cccs3)[C@H]2SC1`, the viability was 94.2% (inactive).

Take `CCc1nn(CC(=O)N2CCN(Cc3ccc4c(c3)OCO4)CC2)c(=O)c2cc3occc3n12`: the viability was 91.8% (inactive).

`CC(=O)OC[C@H]1O[C@@H](n2ncc(=O)[nH]c2=O)[C@H](OC(C)=O)[C@@H]1OC(C)=O`: the viability was 91.3% (inactive).

On to `Cc1cc(C)cc(-n2nnc(C(=O)NCc3ccc4c(c3)OCO4)c2N)c1`, for which the viability is 97.7% (inactive).

Turning to `C=CCNc1nc2c(c(=O)n(C)c(=O)n2C)n1CCCCCC`, the viability was 82.6% (inactive).

For the compound `O=C(CSc1nc2ccccc2[nH]1)c1ccc2c(c1)OCO2`, the viability is 107% (inactive).

For the compound `NS(=O)(=O)c1cc2c(cc1Cl)NCNS2(=O)=O`, the viability was 91.3% (inactive).
